Read-out in assay [1]: Decorin, DCN (gene 1634)
The assay is described as follows: BSK_MyoF_Decorin: BioMAP Diversity Plus: MyoF Assay for Decorin Biomarker Activity (AID 2284265). The following applies: primary human lung fibroblasts. The method, boiled down: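 In this multiplexed fibroblast system, secreted or surface decorin is detected by ELISA one day after dosing, with increases scored against the DMSO vehicle.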

A short description of assay [2]: BSK_MyoF_SRB: Viability Assessment in the BioMAP Diversity Plus: MyoF Assay (AID 2284267).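 Further: total protein by SRB absorbance in parallel cultures as cytotoxicity measure; cells assessed 24 h after compound addition.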 The following applies: primary human lung fibroblasts. The procedure, abridged:
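Human lung fibroblasts, 24 h after chemical dosing; total protein measured by 0.1% sulforhodamine B staining after 10% TCA fixation, read at 560 nm, fitted relative to DMSO baseline.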

Read-out in assay [3]: Matrix Metallopeptidase 1 (MMP1), MMP1 (gene 4312)
As to the kind of experiment: BSK_MyoF_MMP1: BioMAP Diversity Plus: MyoF Assay for Matrix Metallopeptidase 1 (MMP1) Biomarker Activity (AID 2284268). Particulars: primary human lung fibroblasts. The procedure, abridged:
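Fibroblasts from human lung receive compound for 24 h before ELISA quantitation of MMP1. DMSO serves as baseline, and the endpoint is fitted for signal gain.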

Read-out in assay [4]: TIMP metallopeptidase inhibitor 1 (TIMP1), TIMP1 (gene 7076)
The assay is described as follows: BSK_MyoF_TIMP1: BioMAP Diversity Plus: MyoF Assay for TIMP metallopeptidase inhibitor 1 (TIMP1) Biomarker Activity (AID 2284269). Particulars: primary human lung fibroblasts. The procedure, abridged: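 ELISA read-out of TIMP-1 from primary human lung fibroblast cultures 24 h after compound dosing; gain of signal relative to DMSO vehicle baseline defines activity.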

Read-out in assay [5]: Interleukin-8 (IL8), CXCL8 (gene 3576)
The assay is described as follows: BSK_BF4T_IL8: BioMAP Diversity Plus: BF4T Assay for Interleukin-8 (IL8) Biomarker Activity (AID 2284263). The following applies: primary human bronchial epithelial cells with fibroblasts. The method, boiled down:
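Human bronchial epithelial cells with dermal fibroblasts co-culture; IL-8 measured by ELISA 24 hours after dosing, fitted vs DMSO. Cytotoxicity tracked in parallel cultures by SRB total-protein staining.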

Read-out in assay [6]: KRT18 (gene 3875)
As to the kind of experiment: BSK_BF4T_Keratin818: BioMAP Diversity Plus: BF4T Assay for Keratin 818 Biomarker Activity (AID 2284266). Particulars: primary human bronchial epithelial cells with fibroblasts. The method, boiled down:
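Co-culture of human bronchial epithelial cells and dermal fibroblasts, chemical exposure 24 h. Keratin 8/18 measured by ELISA; positive-direction fit vs DMSO. SRB total protein run in parallel cultures for cytotoxicity.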

Read-out in assay [7]: Matrix Metallopeptidase 1 (MMP1), MMP1 (gene 4312)
As to the kind of experiment: BSK_BF4T_MMP1: BioMAP Diversity Plus: BF4T Assay for Matrix Metallopeptidase 1 (MMP1) Biomarker Activity (AID 2284270). The following applies: primary human bronchial epithelial cells with fibroblasts. The method, boiled down:
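Co-culture of human bronchial epithelial cells and dermal fibroblasts; MMP-1 levels measured by ELISA 24 hours after chemical dosing, relative to DMSO. Cytotoxicity checked in parallel cultures by SRB total-protein staining.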

Read-out in assay [8]: Matrix Metallopeptidase 3 (MMP3), MMP3 (gene 4314)
The assay is described as follows: BSK_BF4T_MMP3: BioMAP Diversity Plus: BF4T Assay for Matrix Metallopeptidase 3 (MMP3) Biomarker Activity (AID 2284271). The following applies: primary human bronchial epithelial cells with fibroblasts. The method, boiled down: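 Co-culture of human bronchial epithelial cells and dermal fibroblasts dosed 24 h; MMP-3 measured by ELISA, positive-direction fit versus DMSO. Cytotoxicity tracked by SRB total-protein staining (560 nm) in parallel cultures.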

Read-out in assay [9]: Tissue plasminogen activator (tPA), PLAT (gene 5327)
The assay is described as follows: BSK_BF4T_tPA: BioMAP Diversity Plus: BF4T Assay for Tissue plasminogen activator (tPA) Biomarker Activity (AID 2284272). Particulars: primary human bronchial epithelial cells with fibroblasts. The procedure, abridged: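 tPA level quantified by ELISA at 24 h post-treatment in bronchial epithelial/dermal fibroblast co-cultures, gain of signal scored against DMSO baseline. Parallel cultures stained with 0.1% SRB (560 nm) to flag overt cytotoxicity.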

Assay [10] in a line: BSK_BF4T_SRB: Viability Assessment in the BioMAP Diversity Plus: BF4T Assay (AID 2284274).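 On AC50: total cell protein by sulforhodamine B staining as a cytotoxicity measure; measured 24 h after compound addition.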 The following applies: primary human bronchial epithelial cells with fibroblasts. The method, boiled down: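 Co-culture of human bronchial epithelial cells and dermal fibroblasts (BioMAP BF4T) exposed 24 h. Total protein by sulforhodamine B staining (0.1% SRB after 10% TCA fixation, 560 nm) in parallel cultures; fitted vs DMSO.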

“And” between values parts separate entries of the source, which are not always exact repeats. Identical values can stand only once. Some compounds were tested as several samples or in several runs, with calls that do not always agree. The source made the active and inactive calls. How the source made its calls: active means hit-call score of the fitted dose curve at least 0.9, where 1 is the maximum; inactive means score below 0.9.

For `Oc1cc2ccccc2cc1O`, the outcome in assay [1], in assay [2], in assay [3] and in [4] was inactive.

In the case of `CC(C)(C)c1ccc(O)c(O)c1`, the outcome in [1] and in assay [3] was inactive. The AC50 in assay [2] is 33.5 µM (active); in assay [4], 31.2 µM (active).

Consider `O=C1OC2(c3ccccc31)c1cc(I)c(O)c(I)c1Oc1c2cc(I)c(O)c1I`, for which the values for the concentration at half-maximal activity (AC50) in [1], in [3] and in assay [4] were 2.56 µM (active), 0.605 µM (active) and 7.73 µM (active), respectively. The outcome in assay [2] was inactive.

Take `O=C(NO)c1ccccc1`: the result in assay [1], in assay [2], in [3] and in assay [4] was inactive.

On to `CCCCCc1ccc(O)cc1`, for which, in assay [1], the outcome was inactive. The AC50 in assay [2] is 28.7 µM (active); in assay [3], 36.6 µM (active); in assay [4] it was 20 µM (active).

`Cc1ccc(C(=O)c2ccccc2)cc1`: the outcome in assay [1], in assay [2] and in assay [4] was inactive. Moreover, the half-maximal activity concentration (AC50) in assay [3] is 38.7 µM (active).

Consider `C=CC(=C)CC/C=C(\C)CCC=C(C)C`, for which the outcome in [1], in assay [2], in [3] and in [4] was inactive.

Regarding `O=C(O)CCC(F)(F)C(F)(F)C(F)(F)C(F)(F)C(F)(F)F`, the outcome in [5], in [1], in assay [6], in assay [2], in assay [3] and in assay [4] was inactive. Besides, the result in assay [7], in assay [8], in assay [9] and in assay [10] was inactive.

With `O=C1c2ccc(O)c(O)c2C(=O)c2c(O)ccc(O)c21`, the outcome in assay [1], in assay [2], in assay [3] and in assay [4] was inactive.

For `COc1cccc(O)c1`, the result in assay [1], in [2], in [3] and in [4] was inactive.

As to `COc1cc(OC)nc(NC(=O)NS(=O)(=O)Nc2ccccc2C(=O)N(C)C)n1`, the outcome in assay [1], in assay [2], in assay [3] and in assay [4] was inactive.

For the molecule `OCCN1CN(CCO)CN(CCO)C1`, the outcome in assay [1], in assay [2], in [3] and in [4] was inactive.

Take `O=C(CC(=O)C(F)(F)C(F)(F)C(F)(F)F)c1cccs1`: the AC50 in [5] was 52.8 µM (active) and 55.1 µM (active); in [6], 23.1 µM (active) and 28 µM (active); in [7] it was 19.3 µM (active) and 17 µM (active); in assay [8], 37.6 µM (active) and 25.2 µM (active); in assay [9], 30 µM (active); in assay [10], 23.9 µM (active) and 26.7 µM (active). Also, the result in assay [1], in [2], in [3] and in assay [4] was inactive.

On to `C=CC(=O)OCCC(F)(F)C(F)(F)C(F)(F)C(F)(F)C(F)(F)C(F)(F)C(F)(F)C(F)(F)F`, for which the result in assay [5], in [1], in [6], in assay [2], in assay [3] and in assay [4] was inactive. The result in [7], in [8], in assay [9] and in [10] was inactive.

In the case of `CN(C)c1ccc(C(=C2C=CC(=[N+](C)C)C=C2)c2ccccc2)cc1`, the result in assay [1] and in [3] was inactive. Further, the half-maximal activity concentration (AC50) in assay [2] was 0.485 µM (active); in assay [4], 0.697 µM (active).

Regarding `CN(CCO)S(=O)(=O)C(F)(F)C(F)(F)C(F)(F)C(F)(F)C(F)(F)C(F)(F)C(F)(F)C(F)(F)F`, the concentration at half-maximal activity (AC50) in [5] is 24.5 nM (active). Besides, the outcome in assay [5], in assay [1], in assay [6], in [2], in assay [3] and in [4] was inactive. The outcome in [7], in assay [8], in assay [9] and in assay [10] was inactive.

As for `COC1=CC(=O)C[C@@H](C)[C@]12Oc1c(Cl)c(OC)cc(OC)c1C2=O`, the result in assay [1], in [2] and in [4] was inactive. Besides, the concentration at half-maximal activity (AC50) in [3] was 20 µM (active).

With `C[C@]12CC[C@@H]3c4ccc(O)cc4CC[C@H]3[C@@H]1C[C@@H](O)[C@@H]2O`, the outcome in [1], in [2], in assay [3] and in [4] was inactive.

For `NC(=NCCCCCCN=C(N)/N=C(\N)Nc1ccc(Cl)cc1)/N=C(\N)Nc1ccc(Cl)cc1`, the concentration at half-maximal activity (AC50) was 9.05 µM (active) in assay [1], 4.76 µM (active) in assay [2], 9 µM (active) in [3] and 4.84 µM (active) in assay [4].

On to `CN(Cc1cnc2nc(N)nc(N)c2n1)c1ccc(C(=O)N[C@@H](CCC(=O)O)C(=O)O)cc1`, for which, in assay [5], the AC50 was 2650 nM (active). Further, the outcome in assay [5], in assay [1], in assay [6], in assay [2], in [3] and in assay [4] was inactive. Further, the outcome in [7], in assay [8], in assay [9] and in assay [10] was inactive.

In general, AC50 refers to the concentration at which the activity in the assay is half-maximal.

For the origin of these results see PubChem BioAssay (EPA / NIEHS).
